Measured values as given in PubChem BioAssay AID1159580 (chemical genetic matrix, 2015).
Values joined by “and” are separate entries in the source; they are usually repeats but may differ in a detail not shown here. Equal entries are not always repeated. The whole screen tested about 5,500 compounds, of which about 2,000 (36%) were called active. About 18% were inconclusive and are not listed. No stated cut-off is given here; in the data, active means normalized growth mostly below about 0.91 (no sharp cut-off); inconclusive means no clear call, values can overlap the other calls; inactive means mostly above about 0.92. This is one part of the list.

Experiment: chemical genetic growth profiling, strain panel (AID 1159580);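 further: tested at 20 µM; growth read once vehicle control cultures reached saturation at 30 °C; 1 = growth at the plate median or of vehicle wells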
Details: growth OD

Measured: normalized growth

CC(C)OC(=O)C(C)(C)Oc1ccc(C(=O)c2ccc(Cl)cc2)cc1
inactive: S. cerevisiae deletion strains, locus YJR075W, strain HOC1, stronger effect = lower value 0.957 and 0.996 | S. cerevisiae deletion strains, locus YKL009W, strain mrt4, stronger effect = lower value 0.906 | S. cerevisiae deletion strains, locus YKL068W, stronger effect = lower value 0.987 | S. cerevisiae deletion strains, locus YKL085W, strain MDH1 (second series), stronger effect = lower value 0.947 | S. cerevisiae deletion strains, locus YKL085W, strain MDH1, stronger effect = lower value 0.947 | S. cerevisiae deletion strains, locus YKL160W, strain elf1, stronger effect = lower value 0.987 | S. cerevisiae deletion strains, locus YKL190W, strain CNB1, stronger effect = lower value 0.974 | S. cerevisiae deletion strains, locus YKR001C, strain vps1, stronger effect = lower value 0.971 | S. cerevisiae deletion strains, locus YKR026C, strain gcn3, stronger effect = lower value 0.959 | S. cerevisiae deletion strains, locus YKR091W, strain srl3, stronger effect = lower value 0.977 | S. cerevisiae deletion strains, locus YLL001W, strain dnm1, stronger effect = lower value 0.96 | S. cerevisiae deletion strains, locus YLL026W, stronger effect = lower value 0.969 | S. cerevisiae deletion strains, locus YLL041C, strain sdh2, stronger effect = lower value 0.975 | S. cerevisiae deletion strains, locus YLR027C, strain aat2, stronger effect = lower value 0.967 | S. cerevisiae deletion strains, locus YLR039C, strain RIC1, stronger effect = lower value 0.935 | S. cerevisiae deletion strains, locus YLR058C, strain SHM2, stronger effect = lower value 1 | S. cerevisiae deletion strains, locus YLR102C, strain apc9, stronger effect = lower value 0.988 | S. cerevisiae deletion strains, locus YLR113W, strain HOG1, stronger effect = lower value 0.942 | S. cerevisiae deletion strains, locus YLR221C, strain rsa3, stronger effect = lower value 0.976 | S. cerevisiae deletion strains, locus YLR258W, strain gsy2, stronger effect = lower value 0.957 | S. cerevisiae deletion strains, locus YLR262C, strain YPT6 (second series), stronger effect = lower value 0.962 | S. cerevisiae deletion strains, locus YLR262C, strain YPT6, stronger effect = lower value 0.984 | S. cerevisiae deletion strains, locus YLR268W, strain sec22, stronger effect = lower value 0.971 | S. cerevisiae deletion strains, locus YLR320W, strain mms22, stronger effect = lower value 0.96 | S. cerevisiae deletion strains, locus YLR330W, strain CHS5, stronger effect = lower value 1.01 | S. cerevisiae deletion strains, locus YLR342W, strain FKS1 (second series), stronger effect = lower value 1.12 | S. cerevisiae deletion strains, locus YLR342W, strain FKS1, stronger effect = lower value 0.955 | S. cerevisiae deletion strains, locus YLR357W, strain rsc2, stronger effect = lower value 0.957 | S. cerevisiae deletion strains, locus YLR370C, strain arc18, stronger effect = lower value 0.967 | S. cerevisiae deletion strains, locus YLR371W, strain rom2, stronger effect = lower value 0.986 | S. cerevisiae deletion strains, locus YLR384C, strain iki3, stronger effect = lower value 0.971 | S. cerevisiae deletion strains, locus YLR418C, strain cdc73, stronger effect = lower value 0.879 | S. cerevisiae deletion strains, locus YML016C, strain PPZ1, stronger effect = lower value 1.01 | S. cerevisiae deletion strains, locus YML032C, strain rad52, stronger effect = lower value 0.984 | S. cerevisiae deletion strains, locus YML120C, strain ndi1, stronger effect = lower value 0.964 | S. cerevisiae deletion strains, locus YML124C, strain tub3, stronger effect = lower value 0.982 | S. cerevisiae deletion strains, locus YMR058W, strain fet3, stronger effect = lower value 0.987 | S. cerevisiae deletion strains, locus YMR078C, strain ctf18, stronger effect = lower value 0.982 | S. cerevisiae deletion strains, locus YMR125W, strain sto1, stronger effect = lower value 0.942 | S. cerevisiae deletion strains, locus YMR129W, stronger effect = lower value 0.97 | S. cerevisiae deletion strains, locus YMR205C, strain PFK2, stronger effect = lower value 0.923 | S. cerevisiae deletion strains, locus YMR223W, strain ubp8, stronger effect = lower value 0.958 | S. cerevisiae deletion strains, locus YMR231W, strain pep5, stronger effect = lower value 0.969 | S. cerevisiae deletion strains, locus YMR263W, strain SAP30, stronger effect = lower value 1 | S. cerevisiae deletion strains, locus YMR307W, strain GAS1, stronger effect = lower value 0.807 and 0.993 | S. cerevisiae deletion strains, locus YNL067W, strain RPL9B, stronger effect = lower value 0.973 | S. cerevisiae deletion strains, locus YNL071W, strain lat1, stronger effect = lower value 0.941 | S. cerevisiae deletion strains, locus YNL128W, strain TEP1, stronger effect = lower value 1.01 | S. cerevisiae deletion strains, locus YNL153C, strain GIM3, stronger effect = lower value 1.01 and 1.02 | S. cerevisiae deletion strains, locus YNL175C, strain NOP13, stronger effect = lower value 1.02 | S. cerevisiae deletion strains, locus YNL183C, strain NPR1, stronger effect = lower value 0.893 | S. cerevisiae deletion strains, locus YNL197C, strain WHI3, stronger effect = lower value 1.03 | S. cerevisiae deletion strains, locus YNL209W, strain ssb2, stronger effect = lower value 0.983 | S. cerevisiae deletion strains, locus YNL224C, strain SQS1, stronger effect = lower value 0.991 | S. cerevisiae deletion strains, locus YNL233W, strain BNI4, stronger effect = lower value 0.978 | S. cerevisiae deletion strains, locus YNL248C, strain rpa49, stronger effect = lower value 0.997 | S. cerevisiae deletion strains, locus YNL250W, strain rad50, stronger effect = lower value 0.989 | S. cerevisiae deletion strains, locus YNL271C, strain bni1, stronger effect = lower value 0.985 | S. cerevisiae deletion strains, locus YNL298W, strain CLA4, stronger effect = lower value 0.992 | S. cerevisiae deletion strains, locus YNL307C, strain MCK1, stronger effect = lower value 0.973 | S. cerevisiae deletion strains, locus YNL322C, strain KRE1 (second series), stronger effect = lower value 0.983 | S. cerevisiae deletion strains, locus YNL322C, strain KRE1, stronger effect = lower value 1.01 and 0.984 | S. cerevisiae deletion strains, locus YNR049C, strain mso1, stronger effect = lower value 0.98 | S. cerevisiae deletion strains, locus YNR052C, strain pop2, stronger effect = lower value 0.991 | S. cerevisiae deletion strains, locus YOL006C, strain TOP1, stronger effect = lower value 0.61 | S. cerevisiae deletion strains, locus YOL012C, strain htz1 0.615 | S. cerevisiae deletion strains, locus YOL147C, strain pex11, stronger effect = lower value 0.984 | S. cerevisiae deletion strains, locus YOR001W, strain rrp6, stronger effect = lower value 0.99 | S. cerevisiae deletion strains, locus YOR061W, strain CKA2, stronger effect = lower value 0.986 | S. cerevisiae deletion strains, locus YOR069W, strain VPS5, stronger effect = lower value 1.01 | S. cerevisiae deletion strains, locus YOR070C, strain gyp1, stronger effect = lower value 0.971 | S. cerevisiae deletion strains, locus YOR080W, strain dia2, stronger effect = lower value 0.972 | S. cerevisiae deletion strains, locus YOR083W, strain WHI5 (second series), stronger effect = lower value 1.12 | S. cerevisiae deletion strains, locus YOR083W, strain WHI5, stronger effect = lower value 0.996 | S. cerevisiae deletion strains, locus YOR106W, strain vam3, stronger effect = lower value 0.927 | S. cerevisiae deletion strains, locus YOR136W, strain idh2, stronger effect = lower value 0.989 | S. cerevisiae deletion strains, locus YOR144C, strain elg1, stronger effect = lower value 0.992 | S. cerevisiae deletion strains, locus YOR184W, strain ser1, stronger effect = lower value 0.909 | S. cerevisiae deletion strains, locus YOR231W, strain MKK1, stronger effect = lower value 0.949 | S. cerevisiae deletion strains, locus YOR265W, strain rbl2, stronger effect = lower value 0.97 | S. cerevisiae deletion strains, locus YOR270C, strain vph1, stronger effect = lower value 0.799 | S. cerevisiae deletion strains, locus YOR290C, strain snf2, stronger effect = lower value 0.97 | S. cerevisiae deletion strains, locus YOR316C, strain cot1, stronger effect = lower value 0.988 | S. cerevisiae deletion strains, locus YPL051W, strain arl3, stronger effect = lower value 1 | S. cerevisiae deletion strains, locus YPL055C, strain LGE1, stronger effect = lower value 0.971 | S. cerevisiae deletion strains, locus YPL078C, strain atp4, stronger effect = lower value 0.985 | S. cerevisiae deletion strains, locus YPL106C, strain sse1, stronger effect = lower value 1.02 | S. cerevisiae deletion strains, locus YPL240C, strain hsp82, stronger effect = lower value 0.994 | S. cerevisiae deletion strains, locus YPL241C, strain CIN2, stronger effect = lower value 0.99 and 0.991 | S. cerevisiae deletion strains, locus YPL256C, strain CLN2, stronger effect = lower value 0.953 | S. cerevisiae deletion strains, locus YPR119W, strain clb2, stronger effect = lower value 0.983 | S. cerevisiae deletion strains, locus YPR141C, strain kar3, stronger effect = lower value 0.985 | S. cerevisiae deletion strains, locus YPR163C, strain tif3, stronger effect = lower value 0.981 | S. cerevisiae deletion strains, locus YPR167C, strain met16, stronger effect = lower value 0.984 | S. cerevisiae deletion strains, strain wtn01, stronger effect = lower value 0.987 | S. cerevisiae strains, strain wild type, stronger effect = lower value 0.993
